Inconclusive results are not listed. Values without a mark were called inactive. Active and inactive are the calls of the source. Calls follow the shape of the dose curve; as a rule, active = well fitted cell-killing curve with a large enough effect in the repeat runs; inconclusive = weak or mixed curves, or effect the other way; inactive = no such curve, though single readings can be large or run the other way.
assay: qHTS assay to identify small molecule agonists of the RXR signaling pathway - cell viability counter screen (AID 1159529); settings: RXR-alpha-bla HEK293T viability, CellTiter-Glo, 16 h; series mostly up to 76.8 µM; activity change, negative = cytotoxicity: at the top concentration; also: nearly all actives have a fitted effect of over 50% in size
From the text: National Center for Advancing Translational Sciences [NCATS]
NIH Chemical Genomics Center [NCGC]
U.S. Environmental Protection Agency [EPA]
National Institutes of Environmental Health Sciences [NIEHS]
National Toxicology Program [NTP]
U.S. Food and Drug Administration [FDA]
The Retinoid X receptor (RXR), a nuclear hormone receptor expressed in liver, spleen, placenta, epidermis, central nervous system. These receptors are able to form homo and heterodimers with other nuclear receptors and due to this heterodimerizing ability, RXR functions as master regulators producing diverse physiological effects. Three subtypes of RXR exist; alpha, beta and gamma. Retinoid X receptor alpha (RXR-alpha) has potential roles in metabolic signaling pathways, skin alopecia, dermal cysts, cardiac development, insulin sensitization etc. Therefore screening environmental chemicals on RXR-alpha signaling can be used for the studies focused on such therapeutic applications. For quantification of RXR-alpha ligands signaling, GeneBLAzer RXR alpha-UAS-bla HEK 293T (Life Technologies, Carlsbad, CA) cells containing a beta-lactamase reporter-gene under control of Retinoid X receptor-alpha response element were used to screen Tox21 10K library. The cytotoxicity of the Tox21 compound library against the RXR-alpha HEK 293T cell line was tested in parallel by measuring cell viability using CellTiter-Glo assay (Promega Corporation, Madison, WI) in the same wells.
Tox21 Assay Protocol Summary:
RXR-alpha HEK 293T cells were dispensed at 2,000 cells/6 uL of assay medium containing 2% charcoal-stripped FBS using a Multidrop Combi (ThermoFisher Scientific, Waltham, MA) dispenser. The assay was performed in black wall/clear-bottom 1536-well plates (Greiner Bio-One North America Inc. Monroe, NC). Tetraoctyl ammonium bromide was used as a positive control in the cytotoxicity screen. After the assay plates were incubated at 37 C and 5% CO2 for 5 hr, 23 nL of compounds dissolved in DMSO, positive control or DMSO only were transferred to the assay plate by a Pintool station (Kalypsys, San Diego, CA). The assay plates were incubated at 37 C and 5% CO2 for 16 hr. One uL of LiveBLAzer B/G FRET substrate (Life Technologies) was added using a Flying Reagent Dispenser (FRD) (Aurora Discovery, San Diego, CA) and the plates were incubated at room temperature for 2 hr. Fluorescence intensity (405 nm excitation, 460/530 nm emission) was measured using an Envision plate reader (PerkinElmer, Shelton, CT). For cytotoxicity, 4 uL/well of CellTiter-Glo reagent was added into the assay plates using an FRD. After 30 min incubation at room temperature, the luminescence intensity was measured using a ViewLux plate reader (PerkinElmer).
% is scaled to controls: 0 for no effect and ±100 for the full control effect; potency is read from the fitted curve at half-maximal effect.

In order of falling “activity change, negative = cytotoxicity” value:
1. O=C1NC(=O)c2cc([N+](=O)[O-])ccc21  8.93%
2. CC(CCC(=O)O)C(=O)O (stereo not given)  7.58%
3. O=C(OC(=O)c1ccccc1)c1ccccc1  7.42%
4. Cc1cscn1  6.46%
5. CCCCCCCC/C=C\CCCCCCCCCCCC(=O)O  4.7%
6. C=C(C)C(=O)OCCOCCOC(=O)C(=C)C  4.69%
7. N#CCc1ccc(Cl)cc1Cl  4.14%
8. O=C1NCCN1CCO  2.89%
9. CCC(=O)OC  2.34%
10. OCCOCC#CCOCCO  2.25%
11. C=C1CCC2CC1C2(C)C (stereo not given)  1.13%
12. Cc1ccc(CO)cc1  -0.158%
13. N#[N+]c1ccc2c(S(=O)(=O)[O-])cccc2c1O  -4.39%
14. C=C1C[C@@]23CC[C@H]4[C@@](C)(CCC[C@@]4(C)C(=O)O[C@@H]4O[C@H](CO)[C@@H](O)[C@H](O)[C@H]4O)[C@@H]2CC[C@]1(O[C@@H]1O[C@H](CO)[C@@H](O)[C@H](O[C@@H]2O[C@H](CO)[C@@H](O)[C@H](O)[C@H]2O)[C@H]1O[C@@H]1O[C@H](CO)[C@@H](O)[C@H](O)[C@H]1O)C3  -4.74%
15. NC(=O)c1ccncc1  -6.64%
16. CCCCC(CC)COP(=O)(O)O (stereo not given)  -6.98%
17. C=Cc1ccc(S(=O)(=O)O)cc1  -11.2%
18. COC(=O)CCS  -16%
19. CCOC(=O)c1ccc(I)cc1  -17.1%
20. O=C1c2ccccc2C(=O)c2c(O)c(O)cc(O)c21  -18.1%
21. CC1=C(CC=O)C(C)(C)CCC1  -19.6%
22. COc1ccccc1NC(=O)c1cc2ccccc2cc1O  -20.6%
23. CCCCCCCCCCC(=O)O  -24.3%

In order of rising “activity change, negative = cytotoxicity” value:
1. COc1ccccc1N1CCN(CCCCNC(=O)c2ccc(-c3ccc(C(C)=O)cc3)cc2)CC1  -12.4% [at 35.3 µM]
2. CCCCOc1ccc(OCCCN2CCOCC2)cc1  -10.1% [at 35.3 µM]
3. Cc1c(C)c2c(c(C)c1OC(=O)CCC(=O)OCCO)CC[C@@](C)(CCC[C@H](C)CCC[C@H](C)CCCC(C)C)O2  -8.5% [at 35.3 µM]
4. Cc1ccccc1S  -3.9% [at 35.3 µM]
5. CC(CN(C)C)C(C)(O)Cc1ccc(Cl)cc1 (stereo not given)  1.32% [at 35.3 µM]
6. Nc1cccc2c1CN(C1CCC(=O)NC1=O)C2=O (stereo not given)  1.7% [at 35.3 µM]
7. CN1CCCN=C1COC(=O)C(O)(c1ccccc1)C1CCCCC1 (stereo not given)  2.38% [at 35.3 µM]
8. CC1=C(Br)C(=O)C(Br)=C/C1=C(/c1ccccc1S(=O)(=O)O)c1cc(Br)c(O)c(Br)c1C  3.81% [at 35.3 µM]
9. COC(=O)C1=C(C)NC(C)=C(C(=O)O[C@@H]2CCCN(Cc3ccccc3)C2)[C@@H]1c1cccc([N+](=O)[O-])c1  4.68% [at 35.3 µM]
10. C[C@]1(Cn2ccnn2)[C@H](C(=O)O)N2C(=O)C[C@H]2S1(=O)=O  6.4% [at 35.3 µM]
11. COc1ncnc(NS(=O)(=O)c2ccc(N)cc2)c1OC  8.6% [at 35.3 µM]
12. CC[C@]1(O)C[C@H]2CN(CCc3c([nH]c4ccccc34)[C@@](C(=O)OC)(c3cc4c(cc3OC)N(C=O)[C@H]3[C@@](O)(C(=O)OC)[C@H](OC(C)=O)[C@]5(CC)C=CCN6CC[C@]43[C@@H]65)C2)C1  17.5% [at 35.3 µM]

In the case of `CCCCCC[C@@H](O)C/C=C\CCCCCCCC(=O)O`, the Potency is reported as 38.9 µM (active).
In the case of `Cc1ccc2c(Br)cc(Br)c(O)c2n1`, the Potency is reported as 26.8 µM (active).
For `COC(=O)c1nc(Cl)c(Cl)nc1N`, the Potency was 13.4 µM (active).
For `CN1C(=O)N(c2ccccc2Br)Cc2cnc(Nc3ccc4c(c3)OCC(CO)O4)nc21` (stereo not given), the Potency was 0.245 µM (active).
For `COc1cc(Nc2c(C#N)cnc3cc(OCCCN4CCN(C)CC4)c(OC)cc23)c(Cl)cc1Cl`, the Potency was 8.49 µM (active).

— PubChem BioAssay (Tox21)
